Source: PubChem
An excerpt weighted towards active compounds, which were near 11% of everything screened.
Pf growth 48h: Primary qHTS for delayed death inhibitors of the malarial parasite plastid, 48 hour incubation. P. falciparum luciferase growth in erythrocytes, 48 h. Potency, µM (titrated, usually from 28.7 µM), without a hit: at the highest dose activity change, negative = inhibition, most hits filed as inhibitors. actives 5.9% (n = 310,000); note: % is set by controls: 0 for no effect and ±100 for the full control effect
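Compounds are pin-transferred into medium, infected erythrocytes (2% hematocrit, 0.1% parasitemia final) are added, and plates sit one parasite generation at 37 C in 5% CO2. Detection reagent is then added and luminescence measured.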
NS1 function inh: qHTS Assay for Inhibitors of Influenza NS1 Protein Function; Potency, µM (series often up to 46.1 µM), for inactives: top-dose activity, positive = more growth; actives 0.4% (n = 270,000); AID 2326, 2010; calls by dose curve; note: actives are rising curves; nearly all actives have a fitted effect of over 50% in size
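OD600 was taken as the measure of yeast growth restored by compound in an NS1-expressing S. cerevisiae strain. Cells had been washed out of glucose medium and diluted 1:100 into galactose -URA medium, pH 6.0.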
HCV inh: qHTS Assay for Inhibitors of Hepatitis C Virus (HCV) | Potency, µM (titrated, usually from 41.8 µM), for inactives: at the top dose activity change, negative = inhibition, actives largely listed as inhibitors | actives 3.4% (n = 340,000) | Huh7.5.1 HCVcc-Cre infection, luciferase reporter, 44 h; note: % is set by controls: 0 for no effect and ±100 for the full control effect
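1,000 cells/well; 4 h culture; + compound; + HCVcc-Cre (~0.5 moi); 44 h; luciferase substrate, RT 15 min; read 15 sec.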
Pf growth 96h: Primary qHTS for delayed death inhibitors of the malarial parasite plastid, 96 hour incubation; actives 6.9% (n = 320,000); Potency, µM (series often up to 28.7 µM), inactives show at the top dose activity change, negative = inhibition, usual class: inhibitors; P. falciparum luciferase reporter growth, 96 h; note: % is set by controls: 0 for no effect and ±100 for the full control effect
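Two-generation exposure (96 h) targets delayed-death phenotype. Reporter parasites carrying integrated firefly luciferase, in red cells at 2% hematocrit and 0.05% parasitemia final, kept at 37 C, 5% CO2; luminescence loss indicates inhibition.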
VACV Venus inh: qHTS for Stage-Specific Inhibitors of Vaccinia Orthopoxvirus: Venus Reporter Primary qHTS; Vaccinia virus Venus reporter expression, fluorescence; Potency, µM (top dose mostly 36.5 µM), for the others: at the top dose activity change, negative = inhibition, most hits filed as inhibitors; actives 0.46% (n = 330,000); AID 720580, 2013; calls by dose curve; tested in A549 cells; note: % is set by controls: 0 for no effect and ±100 for the full control effect; nearly all actives have a fitted effect of over 30% in size
VACV mCherry inh: qHTS for Stage-Specific Inhibitors of Vaccinia Orthopoxvirus: mCherry Reporter Primary qHTS | Vaccinia virus mCherry reporter infection, fluorescence | Potency, µM (top dose mostly 36.5 µM), for the others: top-dose activity change, negative = inhibition, most hits filed as inhibitors | actives 0.63% (n = 310,000); calls by dose curve; tested in A549 cells; note: % is set by controls: 0 for no effect and ±100 for the full control effect; nearly all actives have a fitted effect of over 35% in size
* = called active by the depositor; i = inactive; ? = inconclusive; / = not tested or not shown; [ ] = another dose, or the depositor's remark. Unless noted, calls come from the whole dose curve; as a rule, active = well fitted inhibition curve with a large enough effect; inconclusive = small, poorly fitted or top-dose-only effect, or another doubt; inactive = no such curve, though single readings can be large or run the other way. Potency is the fitted concentration of half-maximal effect.

SMILES | Pf growth 48h | NS1 function inh | HCV inh | Pf growth 96h | VACV Venus inh | VACV mCherry inh
Cc1ccc(O)c(C(CC(=O)N2CCCC2)c2ccccc2)c1 (configuration not stated) | -1% | -5% | 11% | 0.37µM* | -15% | -23%
CC(C)n1c(O)c(N=NC(=O)Cc2csc(N3CCOCC3)n2)c2ccccc21 | 13µM* | / | -23% | ? | -8% | -13%
COc1ccc(NC(=O)CN(C)S(=O)(=O)c2ccc3nc(C)sc3c2)cc1Cl | / | / | / | / | -11% | -17%
CC(=O)c1sc(NC(=O)c2ccco2)nc1-c1ccccc1 | / | -1% | 10% | 108% | -17% | ?
CCOc1ccc(/C=N/NC(=O)c2[nH]c3ccc(C)cc3c2C)cc1 | 17% | -1% | ? | 5% | -13% | -11%
O=C1COc2ccc(-c3csc(NCC4CCCO4)n3)cc2N1 (configuration not stated) | / | 9% | ? | 15µM* | -5% | i
COc1ccc(-n2nc3c(c2NC(=O)C(C)Oc2ccccc2)CS(=O)(=O)C3)cc1 (configuration not stated) | 0% | 16% | 12% | 9.3µM* | / | /
COc1ccccc1NCN1C(=O)CCC1=O | 29% | -6% | -5% | 29% | -8% | -14%
COc1cc(/C=N/N2CCN(c3ccccc3)CC2)cc(OC)c1OC(C)=O | 26% | -13% | 5% | ? | / | /
COc1cccc(NC(=O)CSc2ccc3nnc(-c4ccncc4)n3n2)c1 | / | -3% | 2% | ? | -3% | -13%
O=C(CN1CCOCC1)Nc1ccccc1C(=O)Nc1ccccc1 | 13% | -9% | 7% | 24% | 4% | 9%
CCOC(=O)C1CCN(c2c(N3CCCCCC3)c(=O)c2=O)CC1 | 12% | -4% | 9% | 10µM* | 1% | -1%
CN(C)N=Nc1ccc(S(=O)(=O)/N=C(\O)c2ccccc2)cc1 | 7% | ? | 19% | ? | / | /
OC(CON=C1c2ccccc2-c2ccccc21)CN1CCNCC1 (configuration not stated) | ? | / | 2.5µM* | ? | ? | ?
COc1ccc(NCc2cc3cc4c(cc3n(CC(=O)Nc3ccc(C)cc3C)c2=O)OCO4)cc1 | / | / | / | / | -6% | -8%
O=C(O)c1ccc(NC(=O)c2cn(-c3ccccc3)nc2-c2cccc(Cl)c2)cc1 | 3% | 10% | 11% | 12µM* | 6% | -8%
O=C1C(Oc2ccccc2)C(c2cccs2)N1Cc1ccc2c(c1)OCO2 (configuration not stated) | ? | 2% | ? | ? | -5% | -18%
COc1ccc(Nc2nc(N)c(C(=O)c3ccc(OC)cc3)s2)cc1 | ? | 2% | ? | 233% | -25% | 1.8µM*
COc1cccc(CC(NC(C)=O)C(=O)NC2CCN(c3c(Cc4ccccc4)c(C)nc4ncnn34)CC2)c1 (configuration not stated) | 3.7µM* | 2% | -1% | 10µM* | -8% | -16%
CCCCN(C(=O)Cc1ccc(S(=O)(=O)N2CCOCC2)s1)c1ccccc1 | ? | / | -8% | 12µM* | -10% | -13%
Cc1ccccc1/C=N/Nc1ccc(Cl)nn1 | 6% | / | -22% | 3% | / | /
Cc1cc(C(=O)CSc2nnc(-c3ccc4c(c3)OCO4)o2)c(C)n1-c1ccc(F)cc1 | 1% | ? | -2% | ? | 2% | -7%
COCCNC(=O)CN(c1cc(Cl)ccc1OC)S(=O)(=O)c1ccc(C)c([N+](=O)[O-])c1 | ? | 0% | 0% | 400% | -10% | -27%
Cc1ccc(NC(=O)C2C3CCCC2C3c2ccccc2)cc1C (configuration not stated) | 8% | 11% | 13% | -20% | -10% | -13%
CCOC(=O)c1ccc(NC(=S)N2CCN(CCN=CC3=C(O)CC(c4ccccc4)CC3=O)CC2)cc1 (configuration not stated) | ? | 2% | -1% | ? | / | /
SMILES | Pf growth 48h | NS1 function inh | HCV inh | Pf growth 96h | VACV Venus inh | VACV mCherry inh
CCS(=O)(=O)N1CCC(C(=O)NCc2ccc(OC)cc2)CC1 | 14% | / | 26% | 5.9µM* | -9% | -1%
C#CCOCCOCCOCCNc1nc(N2CCN(C(=O)CCCCCCCCCCNC(=O)[C@H](CO)n3cc(CCCSC)nn3)CC2)nc(N2CCN(C(=O)CCCCCCCCCCNC(=O)[C@H](CCCN=C(N)N)n3cc(C[C@@H](C)CC)nn3)CC2)n1 | 1.5µM* | / | ? | 5.2µM* | 11µM* | -19%
CCOC(=O)c1sc(NC(=O)CSCc2c(C)noc2C)nc1C | 10µM* | / | ? | ? | / | /
CCn1c(C)c(C)c2cc(C(=O)NCCCN3CCCCC3)ccc21 | -3% | 2% | ? | ? | -19% | ?
Cn1ncc(Cl)c1C(=O)N1CCN(C23CC4CC(CC(C4)C2)C3)CC1 | 16% | 19% | 23% | 13% | -17% | -4%
Cc1ccc(OCCn2cnc3cc([N+](=O)[O-])ccc3c2=O)cc1 | ? | / | -27% | -16% | -21% | -19%
O=C(NCCN1CCN(c2cccc(Cl)c2)CC1)c1ccc(CSc2nc3ccncc3[nH]2)cc1 | 1.7µM* | / | ? | ? | -15% | -11%
COc1ccc(NS(=O)(=O)c2cc(NC(=O)CCNC(C)=O)ccc2N2CCCCC2)cc1 | 9.3µM* | / | ? | ? | / | /
O=C(CC1C(=O)N(Cc2ccccc2)C(=S)N1CCN1CCOCC1)Nc1ccc(F)cc1 (configuration not stated) | 1.9µM* | 4% | 3% | -8% | -6% | -18%
CCc1cc2c(-c3ccccc3)cc(=O)oc2cc1OC(C)C(=O)NCC1CCC(C(=O)O)CC1 (configuration not stated) | ? | 8% | -20% | 9.3µM* | -9% | -17%
Cc1nn(-c2nc3ccccc3s2)c(C)c1Oc1ccccc1O | 177% | -14% | 10µM* | 328% | -12% | ?
Nc1ccc2nc(CCCCCCc3nc4ccc(N)cc4[nH]3)[nH]c2c1 | ? | 8% | 8% | 89% | -20% | -10%
COc1cc(/C=N/NC(=O)c2cc3c(ccc4ccccc43)o2)cc(OC)c1O | -2% | -8% | / | ? | / | /
COC(=O)c1ccc(OC)c(CN2CCCN(Cc3cc(C)ccc3C)S2(=O)=O)c1 | 15µM* | -3% | ? | 13% | -8% | -9%
O=[N+]([O-])c1ccc(N2CCc3ccccc3C2)nc1 | 5% | -113% | -8% | 6% | / | /
CCC(=O)Nc1cccc(-n2nnnc2SCC(=O)NCc2ccco2)c1 | 18% | -7% | -26% | ? | -14% | -20%[1.46 µM]
Cc1ccccc1-c1nc(CN2CCC(C(=O)NC3CCCCC3)CC2)c(C)o1 | 9% | -6% | -4% | -44% | -8% | i
COc1ccc(CN(CC(=O)NCc2ccco2)C(=O)CCC(=O)Nc2ccccn2)cc1 | / | -3% | -4% | -37% | 1% | /
